Screens as filed in PubChem.
KCNK9 inh: blocks the human KCNK9 two-pore domain potassium channel | Q9NPC2 | HEK293 KCNK9, FluxOR thallium flux fluorescence; stronger effect = lower value | B-score at 10 µM | hit rate 1.2% among 310,000 | AID 488922;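 active = ratio B-score over 3 SD below the library mean, with starting fluorescence within 5 SD of its mean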;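 also: negative B-score means less thallium flux so channel inhibition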
Target sequence (Q9NPC2 whole entry, looked up, the tested form may be a part): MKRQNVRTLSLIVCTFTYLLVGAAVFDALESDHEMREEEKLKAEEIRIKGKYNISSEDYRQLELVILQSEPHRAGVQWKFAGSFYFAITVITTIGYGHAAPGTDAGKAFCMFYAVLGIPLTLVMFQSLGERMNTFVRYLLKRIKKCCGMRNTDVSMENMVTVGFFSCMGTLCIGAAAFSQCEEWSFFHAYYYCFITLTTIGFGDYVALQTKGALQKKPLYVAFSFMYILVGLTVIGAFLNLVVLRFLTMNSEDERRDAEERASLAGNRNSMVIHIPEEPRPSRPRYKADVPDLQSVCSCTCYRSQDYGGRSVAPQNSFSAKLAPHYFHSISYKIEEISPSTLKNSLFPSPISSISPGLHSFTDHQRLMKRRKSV
Kir21 inh: inhibitors of mouse Kir2.1 inward-rectifier potassium channel. hit rate 0.85% among 310,000. P35561. HEK293-Kir2.1, FluxOR thallium flux fluorescence; stronger effect = lower value. B-score at 10 µM;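 active = fluorescence ratio B-score at or below minus 3 SD of library scores, with starting-brightness B-score within 2 SD, cut at about -4.2 in these data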;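 also: channel flux triggered by added potassium and thallium sulfate stimulus; B-score of peak minus minimum fluorescence over baseline after thallium stimulus; more negative B-score means stronger Kir2.1 block with less thallium influx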
TMEM16A inh: blocks the mouse calcium-activated chloride channel TMEM16A. Q8BHY3. HEK293 TMEM16A/YFP iodide influx fluorescence, ionomycin. normalized B-score (activity score, 25-100; higher = stronger inhibition) at 10 µM. hit rate 1.2% among 310,000. AID 588511;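 active = ratio plate-corrected score three or more library SD toward inhibition, starting fluorescence score within five deviations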;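 also: score derived from kinetic fluorescence span divided by baseline fluorescence per well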
TMEM16A act: mouse TMEM16A channel activation, primary screen. Q8BHY3. HEK293 TMEM16A/YFP-H148Q/I152L, iodide quench fluorescence; stronger effect = lower value. B-score at 10 µM. hit rate 0.3% among 340,000. AID 623877;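 active = fluorescence-ratio B-score plate-corrected deviation score at least 3 library SD below zero, with starting fluorescence score within 5 deviations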;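 also: channel opened by trigger with iodide after compound preincubation; score built on the fluorescence ratio of max minus min over baseline; more negative score means more quench and so TMEM16A activation or potentiation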
KCNK3 inh: human KCNK3 channel inhibition, primary screen | CHO-KCNK3 thallium flux, FluxOR fluorescence; stronger effect = lower value | hit rate 0.84% among 340,000 | B-score at 10 µM;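 active = B-score under library mean minus 4 SD, starting fluorescence ratio at most library mean plus 5 SD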;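 also: more negative B-score means stronger inhibition of thallium flux through KCNK3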
KCNK9 block conf: human KCNK9 inhibitor confirmation. shares compounds with KCNK9 inh. HEK293 KCNK9 cells, FluxOR thallium flux fluorescence. inhibition, % at 10 µM. hit rate 43% among 4,900. AID 492992;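 active = thallium signal inhibited by more than 5 SD of the compound-free buffer control wells, on both duplicate plates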
Kir2-1 spec: selectivity of KCNK9 modulators against mouse Kir2.1 | Kir2.1 cells, FluxOR thallium flux fluorescence | hit rate 4% among 4,900 | shares compounds with KCNK9 inh | inhibition, % at 10 µM;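 active = thallium signal drop more than 5 SD beyond the mean of the no-compound control wells, seen in both duplicate plates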;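 also: signal is fluorescence rise after thallium addition divided by baseline fluorescence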
HEK293 Tl ctr: non-induced cell nonspecific activity of KCNK9 modulators | shares compounds with KCNK9 inh | non-induced KCNK9-HEK293, FluxOR thallium flux | inhibition, % at 10 µM | hit rate 40% among 4,900;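 active = thallium signal drop beyond 5 SD of the untreated control mean, on both duplicate plates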
Hits are given with their value; n = inactive; x = no result given. An excerpt weighted towards active compounds, which were near 3.5% of everything screened.

SMILES	KCNK9 inh	Kir21 inh	TMEM16A inh	TMEM16A act	KCNK3 inh	KCNK9 block conf	Kir2-1 spec	HEK293 Tl ctr
O=C(NCCC1=CCCCC1)c1ccc(Cl)c(S(=O)(=O)N2CCCCC2)c1	n	n	25	n	n	n	n	n
CN1CCN(c2ccccc2NC(=O)c2ccc(Br)o2)CC1	n	n	n	n	n	x	x	x
c1ccc(C(c2nnnn2Cc2ccco2)N2CCN(c3nc4ccccc4s3)CC2)cc1 (configuration not stated)	-8.2	n	n	n	n	42%	n	28%
O=C1N(CCCl)c2ccc(Br)cc2C12OCCO2	n	n	n	n	n	x	x	x
CC(=O)Nc1ccc(Nc2c([N+](=O)[O-])c(=O)n(-c3ccccc3)c3ccccc23)cc1	n	n	n	n	n	x	x	x
c1ccc(CN2CCN(c3nc(-c4ccccn4)nc4ccccc34)CC2)cc1	n	n	n	n	n	x	x	x
O=C(OCC#CCSc1nc2ccccc2o1)c1ccco1	n	n	n	n	n	x	x	x
COc1ccccc1C(c1nnnn1C(C)(C)C)N1CCN(C(=O)c2ccco2)CC1 (configuration not stated)	-14	n	n	n	n	54%	n	46%
O=C(Nc1cc(Sc2ccccn2)cc([N+](=O)[O-])c1)c1cccc(Cl)c1	-10	n	n	n	n	41%	n	40%
CCCCNC(=O)c1onc(CSc2ccc(F)cc2)c1C(=O)NCCCC	n	n	n	n	n	n	n	n
COCCn1c(SCc2nnc(-c3ccccc3)o2)nc2sc3c(c2c1=O)CCC3	-11	n	x	n	n	37%	n	32%
CC1CCCC(NC(=O)COC(=O)/C=C/c2ccc(S(=O)(=O)N3CCOCC3)cc2)C1C (configuration not stated)	n	n	n	n	n	x	x	x
CCOC(=O)COc1nc(-c2ccco2)cc(-c2ccco2)c1C#N	-10	n	n	n	n	67%	n	36%
O=C(Nc1nc(-c2cc3ccccc3oc2=O)cs1)c1ccc(Br)o1	-9.9	n	n	n	n	26%	n	n
COc1cccc(-n2c(SC)nnc2-c2c[nH]c3ccccc23)c1	n	n	n	n	n	x	x	x
CCNC(=O)CSC1=N/C(=C\c2ccc(O)c(OCC)c2)C(=O)N1c1ccc(OC(F)F)cc1	n	n	n	n	n	x	x	x
Clc1ccc(-c2ccc(-c3nn4c(-c5ccco5)nnc4s3)o2)cc1	-9.8	n	n	n	n	40%	n	n
Cc1ccc(S(=O)(=O)c2cccc(S(=O)(=O)N3CCCC3)c2)cc1S(=O)(=O)N1CCCC1	-16	n	n	n	n	32%	n	26%
NC(=O)c1sc2nc3c(c(-c4ccco4)c2c1N)CCCC3	n	n	n	n	n	x	x	x
COCCNCC(=O)Nc1nc(C)cs1	x	x	x	n	n	x	x	x
Cc1ccc(/C=C/C(O)=C2/C(=O)N(C)C3(C)CC2c2ccccc2O3)cc1 (configuration not stated)	-8.3	n	n	n	n	52%	n	42%
COc1ccc(S(=O)(=O)n2ccc(C(C)Oc3ccc(-c4ccccc4)c(F)c3)n2)cc1 (configuration not stated)	-11	n	n	n	n	61%	n	40%
Cc1sc(NC(=O)c2ccco2)c(C(c2ccncc2)N2CCOCC2)c1C (configuration not stated)	n	n	n	n	n	x	x	x
O=C(OC1CO[C@H]2O[C@@H]1[C@H](OC(=O)c1ccccc1)[C@H]2OC(=O)c1ccccc1)c1ccccc1 (some centres not stated)	n	n	n	n	n	n	n	n
COC(=O)C(C)Oc1cc(OC(C)C(=O)OC)c2c(C)c(Cl)c(=O)oc2c1 (configuration not stated)	n	n	n	n	n	n	n	n
SMILES	KCNK9 inh	Kir21 inh	TMEM16A inh	TMEM16A act	KCNK3 inh	KCNK9 block conf	Kir2-1 spec	HEK293 Tl ctr
Cc1ccc(S(=O)(=O)N2CCN(C3CC(=O)N(CCc4ccccc4)C3=O)CC2)cc1C (configuration not stated)	n	n	n	n	n	n	n	n
COc1cc(C(=O)NCC2(N(C)C)CCCCC2)ccc1OCc1ccccc1	n	n	n	n	n	x	x	x
COc1ccc(NS(=O)(=O)c2cc(NC(=O)/C=C/c3ccccc3OC)ccc2N2CCCCC2)cc1	n	n	n	n	n	x	x	x
Cc1nn(-c2ccccc2)c(Cl)c1/C=C1\SC(=S)N(CCCCCC(=O)O)C1=O	n	n	n	n	n	n	n	n
Cc1ccc(NS(=O)(=O)c2cccc3cccnc23)cc1Cl	n	n	n	n	n	x	x	x
CCc1ccc(N=C2NC(=O)/C(=C/c3cc(OC)c(O)c(OC)c3)S2)cc1	-8.8	n	n	n	n	n	n	34%
Cc1csc(CNc2ncnc3ccc(-c4cccc(Cl)c4)cc23)c1	x	x	x	n	n	x	x	x
CC(C)(C)NC(=O)C(c1ccc(F)cc1)N(C(=O)CCC(=O)Nc1ccccn1)C1CCCC1 (configuration not stated)	n	n	n	n	n	x	x	x
COc1ccccc1C(c1nnnn1C(C)(C)C)N1CCCCCC1 (configuration not stated)	-8.9	n	n	n	n	30%	n	28%
O=C(NCc1ccccc1)c1onc(CSc2ccccn2)c1C(=O)NCc1ccccc1	n	n	n	n	n	n	n	n
CCOc1ccc(OCc2ccc(C(=O)N3CCCC(C)C3)cc2)cc1 (configuration not stated)	n	n	n	n	n	n	n	n
CCOc1ccc(NS(=O)(=O)c2ccc(C(=O)N3CCCCCC3)cc2)cc1	n	n	n	n	n	n	n	n
O=C(CSc1nc(N2CCCCC2)nc(N2CCCCC2)n1)N1CCN(c2ccccc2)CC1	n	n	x	n	n	n	n	n
CCCCCCC[C@@H](C/C=C/CCC(=O)N(C)C/C(=C/Cl)C/C(=C\C(=O)N1C[C@H](O)CC1=O)OC)OC	x	x	x	x	n	x	x	x
CCC1(C)Cc2ccccc2-c2nc(-c3ccccc3)oc(=O)c21 (configuration not stated)	n	n	n	n	n	x	x	x
Cc1cc(NC(=O)Cc2ccccc2[N+](=O)[O-])no1	n	n	n	n	n	x	x	x
Cc1ccc2nc(SC(C)C(=O)Nc3cccc([N+](=O)[O-])c3)[nH]c2c1 (configuration not stated)	n	n	n	n	n	x	x	x
O=C1ON=C(c2ccccc2)/C1=C/c1ccc(O)cc1	n	-6.8	n	n	n	n	n	n
COc1ccc2c(c1)C(=NNc1ccc(C(=O)O)cc1)c1cc(OC)ccc1-2	n	n	n	n	n	n	n	n
COc1ccc(C(=O)OC(C(=O)c2ccc(C)cc2)c2ccccc2)cc1 (configuration not stated)	-15	n	n	n	n	65%	n	32%
COc1ccc(S(=O)(=O)N2CCN(C/C=C/c3ccccc3)CC2)cc1F	n	n	n	n	n	n	n	n
COc1cccc(/C=C2\SC(=S)N(CC3CCCO3)C2=O)c1 (configuration not stated)	n	n	n	n	n	n	n	n
COc1cccc(O)c1CN1CCCC(C(=O)c2cccc(C(F)(F)F)c2)C1 (configuration not stated)	n	n	n	n	n	x	x	x
